Hits are enriched below; roughly 9.4% of the tested compounds scored in any of these assays.
SMN2 splice enh: SMN2 splice variant enhancement; HEK293 SMN2-luciferase splicing reporter, luminescence, 30-36 h; Potency, µM (titrated, usually from 46.1 µM), most hits filed as activators; 210,000 tested, 2.8% active; AID 1458; note: nearly all actives have a fitted effect of over 55% in size
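HEK293 cells carry an SMN2 minigene-luciferase reporter in which exon 7 inclusion puts luciferase in frame. Cells were seeded at 2000 cells/well, attached for 10-12 hours, then exposed to compounds for 30-36 hours at 37C before ONE-Glo luminescence.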
NPC1 promoter act: activators of NPC1 promoter; Huh7 NPC1 promoter luciferase reporter, 24 h; Potency, µM (series often up to 9.22 µM), hits mostly activators; 320,000 tested, 2.4% active; AID 485313; note: nearly all actives have a fitted effect of over 60% in size
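Cells: Huh7 expressing luciferase under the NPC1 promoter, 1500/well. Seeded 2 h, compound added, incubated 24 h at 37 °C. Luciferase reagent, 10 min ambient, then luminescence.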
Rab9 promoter act: activates the Rab9 promoter | AID 485297 | Huh7 Rab9 promoter-luciferase reporter, luminescence, 24 h | Potency, µM (titrated, usually from 9.22 µM), hits mostly activators | 320,000 tested, 2.8% active; note: nearly all actives have a fitted effect of over 60% in size
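Stable Rab9-luc Huh7, 1500 cells/well, 2 h settle; cmpd in DMSO, 24 h, 37 °C/5% CO2; luciferase reagent 10 min RT; luminescence.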
ELG1 repair inh: blocks ELG1-dependent DNA repair in HEK293T cells | HEK293T ELG1-luciferase reporter, luminescence, 16 h; DNA damage induced by 5-fluorouridine | Potency, µM (top dose mostly 46.1 µM), most hits filed as inhibitors | 330,000 tested, 2.3% active | AID 504467; note: nearly all actives have a fitted effect of over 55% in size
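Step one: seed 2,000 cells per well. Step two: pin-transfer compound or DMSO alongside 5-fluorouridine. Step three: incubate 16 hr, 37 °C, 5% CO2. Step four: add ONE-Glo, wait 30 min, read luminescence.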
FLuc modulator: counter-screen for miR-21 project: firefly luciferase inhibitors or activators; P08659; purified FLuc, Km substrates, luminescence inhibition; Potency, µM (highest dose often 57.5 µM), actives largely listed as inhibitors; 360,000 tested, 6.9% active; AID 588342; note: nearly all actives have a fitted effect of over 55% in size
Target sequence (P08659 whole entry, looked up): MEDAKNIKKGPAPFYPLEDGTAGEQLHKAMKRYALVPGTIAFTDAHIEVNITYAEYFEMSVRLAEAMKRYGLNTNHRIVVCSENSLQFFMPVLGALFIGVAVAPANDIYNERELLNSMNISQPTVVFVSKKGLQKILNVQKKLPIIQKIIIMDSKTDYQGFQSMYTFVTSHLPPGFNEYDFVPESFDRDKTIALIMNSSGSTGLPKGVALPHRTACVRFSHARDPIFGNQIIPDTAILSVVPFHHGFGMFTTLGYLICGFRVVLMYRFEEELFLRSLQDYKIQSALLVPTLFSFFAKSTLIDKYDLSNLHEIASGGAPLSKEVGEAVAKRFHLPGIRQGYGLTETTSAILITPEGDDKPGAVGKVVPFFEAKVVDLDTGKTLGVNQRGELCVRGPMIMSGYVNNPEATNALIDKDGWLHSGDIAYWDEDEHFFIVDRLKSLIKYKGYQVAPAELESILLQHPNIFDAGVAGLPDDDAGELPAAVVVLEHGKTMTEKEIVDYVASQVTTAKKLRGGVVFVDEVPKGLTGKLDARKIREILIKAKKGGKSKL
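Purified P. pyralis luciferase (10nM final) with 10uM D-luciferin and 10uM ATP (Km levels) in 50mM Tris acetate pH 7.5, 10mM Mg acetate, 0.01% Tween-20, 0.05% BSA; qHTS 6-point titration, ~60 µM downward; luminescence read.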
ELG1 genotoxic: genotoxicity induction in ELG1-luciferase HEK293T cells. 330,000 tested, 1.3% active. AID 504466. HEK293T ELG1-luciferase reporter, luminescence, 16 h. Potency, µM (top dose mostly 46 µM), actives largely listed as activators; note: nearly all actives have a fitted effect of over 60% in size
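Screening used a luciferase reporter fused to human ELG1 in HEK293T cells. Luminescence was read on a CCD plate imager after 16 hr exposure and 30 min ONE-Glo incubation.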
Numbers stand for hits; . = inactive; ? = inconclusive; / = no result shown; [ ] = remark or other dose. Calls come from the whole dose curve; as a rule, active = well fitted curve in the direction sought with a large enough effect; inconclusive = small, poorly fitted or top-dose-only effect, or another doubt; inactive = no such curve, though single readings can be large; an effect the other way counts as inactive or inconclusive.

SMILES	SMN2 splice enh	NPC1 promoter act	Rab9 promoter act	ELG1 repair inh	FLuc modulator	ELG1 genotoxic
O=C(NC(=S)Nc1cc(Cl)ccc1N1CCOCC1)c1ccccc1[N+](=O)[O-]	/	.	.	16µM	.	.
CCC(C(=O)NCCc1ccc(Cl)cc1)n1ccc2cc(S(=O)(=O)N3CCCCC3)ccc21 (configuration not stated)	/	/	/	/	.	/
Cc1[nH]n(-c2ccccc2)c(=O)c1C(c1cc(Cl)ccc1O)c1c(C)[nH]n(-c2ccccc2)c1=O	.	/	/	/	19µM	/
CCCNc1nc(C)nc2c1cnn2CCc1ccccc1	.	.	.	?	.	?
COc1cc(/C=C2\C(=O)NN(c3ccccc3)C2=O)ccc1OCC(N)=O	.	.	.	.	10.7µM	.
Cc1ccc(/C=C/C(=O)N2CCc3ccccc3C2)cc1	.	.	.	?	10.7µM	?
CCCCOc1ccc(C(=O)Nc2ccncc2)cc1	.	.	.	?	?	13µM
OCCN1CCN(c2nc(-c3ccccc3)nc3c2oc2ccccc23)CC1	.	.	.	?	.	.
COc1ccccc1N=c1oc2cc(O)ccc2cc1C(=O)NCC1CCCO1 (configuration not stated)	.	.	.	6.5µM	.	.
CC(=O)Nc1ccc2nc(-c3ccccc3)cn2c1	2.5µM	1µM	1.1µM	?	2.1µM	5.8µM
COc1ccccc1NC(=O)c1ccc2[nH]c(C)c(C)c2c1	/	?	2.8µM	?	12µM	?
CCC(CC)c1nn2c(=O)cc(COc3ccc(NC(=O)c4cccc(C)c4)cc3)nc2s1	.	/	/	/	.	/
O=C(Nc1nccs1)c1ccc2ccccc2n1	/	3.98µM	?	?	3.38µM	?
CCOc1ccc(C2CC(=O)c3c([nH]c(C(=O)OCCOc4ccccc4)c3C)C2)cc1 (configuration not stated)	.	/	/	/	.	/
O=C(Oc1ccc2ccccc2c1Cl)N1CCCCCC1	13µM	1.1µM	0.56µM	?	1.1µM	?
Cc1ccc(C)c(-c2nnc(NC(=O)c3ccco3)o2)c1	/	.	.	.	15µM	.
Cc1ccc(NC(=O)c2ccc(OC(=O)COc3ccc(Cl)cc3C)cc2)cc1	12.6µM	3.98µM	3.55µM	?	?	?
CC1C(=O)NN=C1C(=O)N/N=C\c1ccc(O)cc1O (configuration not stated)	.	.	.	.	17µM	.
CCOC(=O)c1cnc(Nc2nc3ccccc3o2)nc1C	.	?	?	?	0.38µM	/
Cc1cc(N/N=C/c2cccc(F)c2)nc(NCc2ccccc2)n1	/	.	.	.	12µM	.
Cc1cccc(CC(=O)N2CC(=O)Nc3ccc(Br)cc3C2c2ccc(F)cc2)c1 (configuration not stated)	.	/	/	/	.	/
O=c1ccc2cc3c(-c4ccccc4)coc3cc2o1	/	.	.	.	19µM	.
Cc1ncc(CO)c2c1Oc1nc(-c3ccccc3Cl)nc(SCc3ccccc3F)c1C2	/	/	/	/	.	/
CCOc1ccc(/C=N/NC(=O)c2ccccc2NC(=O)c2ccc(OC)cc2)cc1	.	?	?	?	0.38µM	.
Cc1ccc(NC(=O)CC2Nc3ccccc3NC2=O)cc1C (configuration not stated)	.	/	/	/	.	/
SMILES	SMN2 splice enh	NPC1 promoter act	Rab9 promoter act	ELG1 repair inh	FLuc modulator	ELG1 genotoxic
COc1cccc(/C=C/C(=O)c2ccc[nH]2)c1	?	3.16µM	3.16µM	?	2.13µM	3.66µM
Cc1cc(C)cc(N(CC(=O)Nc2c(C)cc(C)cc2C)S(=O)(=O)c2c(C)nn(C)c2C)c1	/	/	/	/	.	/
CCC1CCCCN1C(=O)CSc1nnc(-c2ccc(Cl)s2)o1 (configuration not stated)	.	.	.	?	?	.
COc1ccc(CNC(=O)c2nn(C)c3c2CS(=O)(=O)c2ccccc2-3)cc1	/	.	.	.	.	.
COc1ccc(Oc2c(C=O)c3ccccc3n2C)cc1	.	.	.	.	.	.
CS(=O)(=O)N(CC(=O)NCCSCc1ccccc1)c1cc(C(F)(F)F)ccc1Cl	.	/	/	/	.	/
COc1cc(=O)n(C)c2c(OC[C@@H](O)C(C)(C)O)cccc12	.	/	/	/	/	/
OC1(c2cccc(C(F)(F)F)c2)CCN(c2ncnc3c2[nH]c2ccccc23)CC1	.	.	.	.	.	.
CCSC1=NC2(CCN(C(=O)NC3CCCCC3)CC2)N=C1c1ccc(OC)cc1	/	/	/	/	.	/
COc1ccc(C(=O)N(Cc2ccc(C(C)C)cc2)C2CCS(=O)(=O)C2)cc1 (configuration not stated)	.	/	/	/	.	/
CCC(C)(C)NC(=O)/C=C/c1cnc2ccccc2n1	?	.	?	?	11µM	?
COc1ccc(C2=NN(C(=O)c3cccs3)C(O)(C(F)(F)F)C2)cc1 (configuration not stated)	.	.	.	?	?	.
c1ccc(Nc2ccc(-n3ccnc3)nn2)cc1	.	.	.	.	?	.
C[C@H]1C(O)[C@@]23CCC4C5(C=[N+](CCO)C[C@]4(C)CCC5)C2C[C@@H]1C3 (some centres not stated)	.	/	/	/	/	/
CCOc1ccccc1CNC(=O)CSc1n[nH]c(-c2ccccc2)n1	/	/	/	/	.	/
CCOc1ccccc1CNC(=O)c1oc2c(c1C)-c1[nH]ncc1CC2	/	/	/	/	.	/
CCOC(=O)c1ccc2c(c1)N(Cc1ccc(F)cc1Cl)C(=O)c1ccccc1S2	/	/	/	/	.	/
CCOn1c(=O)c(-c2cc3ccccc3o2)[n+]([O-])c2ccccc21	16µM	3.5µM	2.8µM	?	?	?
Cc1cc(C(=O)CSc2cccc[n+]2[O-])c(C)n1-c1ccc(Br)cc1	.	.	.	?	15.1µM	?
O=C(OCCc1ccccc1)c1cc(O)c(O)c(O)c1	/	.	.	?	24µM	?
CCN(CCN1CCCC1)C(=O)c1cc(COc2ccccc2SC)on1	/	.	.	.	.	.
COc1ccc(CCNC(=O)COC(=O)c2cc3ccccc3oc2=O)cc1OC	/	/	/	.	/	.
CCOc1ccc(C(=O)Nc2cccc(-c3nc4cccnc4s3)c2C)cc1OCC	/	/	/	/	.	/
CCCCc1ccc(Nc2ncnc3nc[nH]c23)cc1	.	?	?	?	11µM	8.2µM
CCOC(=O)c1cnc2c(-c3ccccc3)cnn2c1N	10µM	0.631µM	0.501µM	?	0.601µM	?
SMILES	SMN2 splice enh	NPC1 promoter act	Rab9 promoter act	ELG1 repair inh	FLuc modulator	ELG1 genotoxic
O=C(CSc1nnc(NCc2ccccc2)s1)NC1CCS(=O)(=O)C1 (configuration not stated)	/	.	.	.	17µM	.
Cc1ccc(-n2c(SCC(=O)N3CCCc4ccccc43)nc3c([nH]c4ccccc43)c2=O)cc1	/	/	/	/	.	/
CSCCNC(=O)c1ccc(C(C)(C)C)cc1	?	4µM	4µM	?	3µM	?
O=C(CCOc1ccccc1)Nc1ccc(Br)cc1	/	?	3.2µM	?	?	.
O=C(Nc1ccc(SC(F)F)cc1)c1ccc2c(=O)n3c(nc2c1)CCC3	/	.	?	?	2.4µM	.
Cc1ccc(OCc2cc(C(=O)N3CCC(Oc4cccnc4)CC3)no2)cc1C	/	.	.	.	.	.

Screens (PubChem BioAssay)
